# Of roughly 21,000 targets only a part is listed; those with the largest changes were picked by preference.
# Compound: CC1Cc2ccccc2N1C(=O)C1CCCN(C1)C(=O)CCl (mixture of isomers) [TRIM25 ligand 11 (diastereomer mixture)]
# Test: probe-labelled cysteine peptide fold change vs DMSO (competition) (log2 fold change); higher = less target engagement (more negative = stronger competition)
# Details: 10 µM; THP-1; incubation time: 4 h
# 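Also: competitive chemoproteomic profiling in live THP-1 cells with an iodoacetamide desthiobiotin (IA-DTB) probe, comparing probe-labelled peptide intensities in compound-treated cells against DMSO-treated controls.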
# Sequence of UniProt Q9Y6B6 (Q9Y6B6 whole entry, looked up): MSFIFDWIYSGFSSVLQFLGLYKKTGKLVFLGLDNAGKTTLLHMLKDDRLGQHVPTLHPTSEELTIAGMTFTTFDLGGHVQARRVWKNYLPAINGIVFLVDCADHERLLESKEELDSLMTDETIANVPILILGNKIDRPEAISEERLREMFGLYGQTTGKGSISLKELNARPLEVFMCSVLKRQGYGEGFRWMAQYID
# Sequence of UniProt Q96T23 (Q96T23 whole entry, looked up): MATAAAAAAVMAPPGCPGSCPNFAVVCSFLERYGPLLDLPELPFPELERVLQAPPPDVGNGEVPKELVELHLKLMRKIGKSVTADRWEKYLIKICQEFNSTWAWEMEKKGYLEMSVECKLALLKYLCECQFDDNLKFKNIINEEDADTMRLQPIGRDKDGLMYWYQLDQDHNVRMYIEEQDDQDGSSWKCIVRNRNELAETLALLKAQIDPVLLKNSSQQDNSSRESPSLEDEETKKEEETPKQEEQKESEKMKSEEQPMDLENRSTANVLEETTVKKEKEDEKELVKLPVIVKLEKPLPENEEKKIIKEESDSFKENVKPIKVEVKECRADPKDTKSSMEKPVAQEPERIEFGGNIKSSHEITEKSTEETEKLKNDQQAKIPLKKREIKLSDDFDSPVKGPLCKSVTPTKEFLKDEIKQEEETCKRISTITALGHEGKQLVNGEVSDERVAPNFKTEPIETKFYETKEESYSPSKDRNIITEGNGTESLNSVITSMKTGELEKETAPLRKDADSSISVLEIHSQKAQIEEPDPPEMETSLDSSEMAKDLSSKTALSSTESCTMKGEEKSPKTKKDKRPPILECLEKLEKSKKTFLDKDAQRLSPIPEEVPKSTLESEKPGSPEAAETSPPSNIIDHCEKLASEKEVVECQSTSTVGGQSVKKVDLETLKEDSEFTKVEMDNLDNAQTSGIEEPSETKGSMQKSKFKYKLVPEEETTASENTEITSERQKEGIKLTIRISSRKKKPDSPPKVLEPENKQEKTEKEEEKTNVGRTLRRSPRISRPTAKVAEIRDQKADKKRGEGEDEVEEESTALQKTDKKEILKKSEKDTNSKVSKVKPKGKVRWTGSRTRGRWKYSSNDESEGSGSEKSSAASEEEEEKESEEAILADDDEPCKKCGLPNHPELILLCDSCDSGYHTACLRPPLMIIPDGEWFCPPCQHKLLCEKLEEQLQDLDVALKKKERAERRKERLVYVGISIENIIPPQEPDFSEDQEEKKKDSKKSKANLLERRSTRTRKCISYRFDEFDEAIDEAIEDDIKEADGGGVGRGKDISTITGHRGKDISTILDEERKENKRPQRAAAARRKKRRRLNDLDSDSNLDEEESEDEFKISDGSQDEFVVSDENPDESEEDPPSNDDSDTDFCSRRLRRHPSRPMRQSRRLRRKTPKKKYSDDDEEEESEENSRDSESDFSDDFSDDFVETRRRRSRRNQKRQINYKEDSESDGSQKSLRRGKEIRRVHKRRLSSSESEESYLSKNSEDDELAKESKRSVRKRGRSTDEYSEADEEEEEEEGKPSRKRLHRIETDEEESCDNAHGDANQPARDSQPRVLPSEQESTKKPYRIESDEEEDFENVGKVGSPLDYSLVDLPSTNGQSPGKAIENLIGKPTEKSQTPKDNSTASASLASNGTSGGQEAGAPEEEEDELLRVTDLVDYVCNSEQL
# Sequence of UniProt Q5VWQ0 (Q5VWQ0 whole entry, looked up): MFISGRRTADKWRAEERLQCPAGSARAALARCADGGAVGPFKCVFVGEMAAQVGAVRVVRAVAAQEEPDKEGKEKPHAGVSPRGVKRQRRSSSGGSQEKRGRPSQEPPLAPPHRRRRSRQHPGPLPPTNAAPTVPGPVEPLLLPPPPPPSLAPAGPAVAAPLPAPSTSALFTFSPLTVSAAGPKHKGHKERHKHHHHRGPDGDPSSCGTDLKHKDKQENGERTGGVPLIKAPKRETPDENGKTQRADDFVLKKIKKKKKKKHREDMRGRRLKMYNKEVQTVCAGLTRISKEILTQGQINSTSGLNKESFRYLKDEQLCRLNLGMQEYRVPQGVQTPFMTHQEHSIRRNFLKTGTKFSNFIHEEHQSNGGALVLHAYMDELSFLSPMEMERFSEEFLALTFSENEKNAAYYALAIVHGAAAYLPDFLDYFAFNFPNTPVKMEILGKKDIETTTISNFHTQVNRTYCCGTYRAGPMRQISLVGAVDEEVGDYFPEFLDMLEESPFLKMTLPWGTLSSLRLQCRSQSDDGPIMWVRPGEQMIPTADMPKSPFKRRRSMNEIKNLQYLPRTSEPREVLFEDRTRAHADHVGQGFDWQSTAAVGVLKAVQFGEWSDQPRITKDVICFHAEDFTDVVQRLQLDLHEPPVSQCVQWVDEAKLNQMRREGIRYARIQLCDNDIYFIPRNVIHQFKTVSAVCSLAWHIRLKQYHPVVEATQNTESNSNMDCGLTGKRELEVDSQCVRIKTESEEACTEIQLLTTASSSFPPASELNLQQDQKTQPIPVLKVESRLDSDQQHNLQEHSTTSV
# Sequence of UniProt Q9NR31 (Q9NR31 whole entry, looked up): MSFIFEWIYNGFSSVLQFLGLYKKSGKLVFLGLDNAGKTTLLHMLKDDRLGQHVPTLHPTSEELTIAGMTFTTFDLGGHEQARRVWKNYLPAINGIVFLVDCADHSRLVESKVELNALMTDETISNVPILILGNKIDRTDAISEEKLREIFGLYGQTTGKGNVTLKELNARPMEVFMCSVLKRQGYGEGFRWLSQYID
# Sequence of UniProt P08047 (P08047 whole entry, looked up): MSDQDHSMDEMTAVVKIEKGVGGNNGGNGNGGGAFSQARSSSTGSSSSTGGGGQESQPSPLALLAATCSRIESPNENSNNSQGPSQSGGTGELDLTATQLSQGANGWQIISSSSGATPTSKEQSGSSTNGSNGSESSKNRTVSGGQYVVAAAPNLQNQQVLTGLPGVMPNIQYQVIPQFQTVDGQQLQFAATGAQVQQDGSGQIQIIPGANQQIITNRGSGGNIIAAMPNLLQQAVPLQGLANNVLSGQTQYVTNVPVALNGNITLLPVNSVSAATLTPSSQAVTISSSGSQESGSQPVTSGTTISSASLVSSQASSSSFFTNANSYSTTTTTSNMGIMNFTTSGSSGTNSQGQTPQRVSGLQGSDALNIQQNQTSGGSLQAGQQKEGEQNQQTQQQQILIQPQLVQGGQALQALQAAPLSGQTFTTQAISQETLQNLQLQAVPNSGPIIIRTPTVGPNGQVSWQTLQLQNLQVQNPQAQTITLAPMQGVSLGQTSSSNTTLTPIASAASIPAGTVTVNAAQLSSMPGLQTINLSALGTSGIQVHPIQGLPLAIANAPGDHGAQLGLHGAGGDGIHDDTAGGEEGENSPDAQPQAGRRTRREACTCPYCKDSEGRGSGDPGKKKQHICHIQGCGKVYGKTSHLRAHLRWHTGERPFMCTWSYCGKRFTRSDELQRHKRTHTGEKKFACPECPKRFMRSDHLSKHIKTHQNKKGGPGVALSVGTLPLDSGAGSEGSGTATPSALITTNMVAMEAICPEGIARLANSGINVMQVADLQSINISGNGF
# Sequence of UniProt Q9NRM0 (Q9NRM0 whole entry): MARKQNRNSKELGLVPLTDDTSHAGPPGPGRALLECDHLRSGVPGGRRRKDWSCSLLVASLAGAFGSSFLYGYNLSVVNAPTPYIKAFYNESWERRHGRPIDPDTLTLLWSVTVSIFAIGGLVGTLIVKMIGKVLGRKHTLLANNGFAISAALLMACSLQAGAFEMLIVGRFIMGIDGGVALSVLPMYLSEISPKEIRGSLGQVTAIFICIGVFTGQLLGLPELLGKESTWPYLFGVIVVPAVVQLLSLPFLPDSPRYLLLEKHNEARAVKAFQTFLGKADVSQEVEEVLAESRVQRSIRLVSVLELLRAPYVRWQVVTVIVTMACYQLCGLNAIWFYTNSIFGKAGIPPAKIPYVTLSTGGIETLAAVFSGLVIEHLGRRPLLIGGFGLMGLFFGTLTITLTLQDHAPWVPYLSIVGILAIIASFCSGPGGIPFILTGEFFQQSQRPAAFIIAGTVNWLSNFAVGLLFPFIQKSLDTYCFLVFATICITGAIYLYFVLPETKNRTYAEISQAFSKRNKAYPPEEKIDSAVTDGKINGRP
# Sequence of UniProt Q9UBE0 (Q9UBE0 whole entry, looked up): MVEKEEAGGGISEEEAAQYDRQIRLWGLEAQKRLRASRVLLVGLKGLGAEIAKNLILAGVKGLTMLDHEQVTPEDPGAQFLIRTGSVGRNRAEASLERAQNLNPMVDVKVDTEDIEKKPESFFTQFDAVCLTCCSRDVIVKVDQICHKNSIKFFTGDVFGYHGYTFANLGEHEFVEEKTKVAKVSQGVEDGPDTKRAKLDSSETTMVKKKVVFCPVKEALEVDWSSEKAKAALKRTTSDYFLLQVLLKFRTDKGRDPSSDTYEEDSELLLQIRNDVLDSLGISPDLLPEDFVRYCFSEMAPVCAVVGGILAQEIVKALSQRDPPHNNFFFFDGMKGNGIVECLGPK
# Sequence of UniProt Q9Y3I0 (Q9Y3I0 whole entry, looked up): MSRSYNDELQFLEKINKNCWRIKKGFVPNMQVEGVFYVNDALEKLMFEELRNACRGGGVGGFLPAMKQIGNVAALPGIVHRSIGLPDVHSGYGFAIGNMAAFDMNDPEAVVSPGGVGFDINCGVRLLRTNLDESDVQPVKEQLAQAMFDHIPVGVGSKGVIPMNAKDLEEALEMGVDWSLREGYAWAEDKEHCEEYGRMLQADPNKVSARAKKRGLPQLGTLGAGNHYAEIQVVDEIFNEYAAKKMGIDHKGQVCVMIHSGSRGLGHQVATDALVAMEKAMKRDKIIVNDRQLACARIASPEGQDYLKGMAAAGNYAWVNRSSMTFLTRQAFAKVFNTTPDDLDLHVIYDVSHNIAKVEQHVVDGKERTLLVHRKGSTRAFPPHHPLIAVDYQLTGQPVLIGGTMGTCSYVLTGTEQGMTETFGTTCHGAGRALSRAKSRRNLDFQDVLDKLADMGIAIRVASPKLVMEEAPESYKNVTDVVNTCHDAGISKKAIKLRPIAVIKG
# Sequence of UniProt P03973 (P03973 whole entry): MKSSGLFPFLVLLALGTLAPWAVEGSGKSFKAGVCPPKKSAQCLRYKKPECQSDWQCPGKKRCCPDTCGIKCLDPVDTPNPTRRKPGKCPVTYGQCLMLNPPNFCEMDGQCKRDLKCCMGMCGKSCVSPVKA
row,Target,probe-labelled cysteine peptide fold change
1,SF1_Q15637_282+292_CGGAGHIASDCK (UniProt Q15637),-0.0927
2,SLX4_Q8IY92_786_FGVSELVHLCEQVPIATDSEGKPWEEK (UniProt Q8IY92),0.00222
3,SLC2A9_Q9NRM0_36_ALLECDHLR (UniProt Q9NRM0),-0.0472
4,SEC23B_Q15437_434_GPCVSENELGVGGTSQWK (UniProt Q15437),0.0914
5,SAE1_Q9UBE0_303_YCFSEMAPVCAVVGGILAQEIVK (UniProt Q9UBE0),-0.0632
6,SMC1A_Q14683_781_MNQVEDEVFEEFCR (UniProt Q14683),0.0344
7,SLPI_P03973_51+57_YKKPECQSDWQCPGK (UniProt P03973),-0.301
8,RSF1_Q96T23_1311_IETDEEESCDNAHGDANQPAR (UniProt Q96T23),0.0514
9,SPAG1_Q07617_825_EACAHLLAITAPK (UniProt Q07617),-0.0823
10,RTCB_Q9Y3I0_485_NVTDVVNTCHDAGISK (UniProt Q9Y3I0),-0.0281
11,SAMD9_Q5K651_975+979_TEVIECGNYCGVR (UniProt Q5K651),0.388
12,RUBCNL_Q9H714_641_QCFQSSECPR (UniProt Q9H714),0.144
13,SLC7A7_Q9UM01_349_EGHLPDAICMIHVER (UniProt Q9UM01),0.0357
14,SCAF11_Q99590_553_TDVCTVHLPNDFPTCLTSESK (UniProt Q99590),0.0519
15,SON_P18583_2070_ANAAAMCAK (UniProt P18583),0.0129
16,SAR1A_Q9NR31_178_ELNARPMEVFMCSVLKR (UniProt Q9NR31),-0.614
17,SACS_Q9NZJ4_3694_QCDVLQLLWTSCPILPEK (UniProt Q9NZJ4),-0.00918
18,SNRNP40_Q96DI7_72_CSSLQAPIMLLSGHEGEVYCCK (UniProt Q96DI7),0.165
19,SHCBP1_Q8NEM2_591_VDLEELIECATGK (UniProt Q8NEM2),0.088
20,SAR1B_Q9Y6B6_102_NYLPAINGIVFLVDCADHER (UniProt Q9Y6B6),0.177
21,RSBN1_Q5VWQ0_282_EVQTVCAGLTR (UniProt Q5VWQ0),0.00457
22,SP1_P08047_633_KQHICHIQGCGK (UniProt P08047),-0.185
